Bioassay records deposited in PubChem BioAssay by National Center for Advancing Translational Sciences (NCATS).
Rows were chosen to be rich in hits. Some 18% of all compounds tested hit in one or more screens of this group.
TDP1 cell CPT – DT40-hTDP1 cell growth loss with CPT; chicken DT40 Tdp1-/-;hTDP1 cells + 20 nM CPT, ATP luminescence, 48 h; Potency, µM (top dose mostly 46.2 µM), for inactives: at the highest dose activity change, negative = growth inhibition, usual class: inhibitors; 420,000 compounds, 12% hits; AID 686979; note: potency is the fitted concentration of half-maximal effect; % is set by controls: 0 for no effect and ±100 for the full control effect; nearly all actives have a fitted effect of over 55% in size
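Chicken DT40 Tdp1-/- cells stably complemented with human TDP1 were seeded at 400 cells/well in medium containing 20 nM camptothecin, exposed to pin-transferred compounds, and grown at 37 °C for at least 48 hr. Viability was read as ATP luminescence.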
TDP1 cell noCPT – qHTS for Inhibitors of human tyrosyl-DNA phosphodiesterase 1 (TDP1): qHTS in cells in absence of CPT. DT40 Tdp1-/- hTDP1 cells, no CPT, ATP luminescence, 48 h. 420,000 compounds, 15% hits. Potency, µM (top dose mostly 46.2 µM), for the others: at the top dose activity change, negative = growth inhibition, usual class: inhibitors; note: potency is the fitted concentration of half-maximal effect; % is set by controls: 0 for no effect and ±100 for the full control effect; nearly all actives have a fitted effect of over 55% in size
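A cellular qHTS used chicken DT40 cells lacking endogenous Tdp1 but carrying stably transfected human TDP1. Compounds were applied without camptothecin, and cell growth kinetics were judged by ATP-dependent luminescence after ≥48 hr.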
IL1B secr inh – inhibitors of inflammasome signaling (IL-1 beta secretion); AID 743279; THP-1 LPS/ATP IL-1B secretion, AlphaLISA, 16 h; stronger effect = lower value; 360,000 compounds, 4.7% hits; activity change, % at 57.5 µM; in the data active = activity change below about -50%; inconclusive = mostly about -30% to -49%; note: % is set by controls: 0 for no effect and ±100 for the full control effect
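THP-1 cells pretreated 1 hr with compounds (up to 57.5 uM final), then stimulated with LPS (250 ng/mL final) plus ATP (1.25 mM final); secreted IL-1B measured by AlphaLISA after 16 hr, decreased signal indicating inhibition.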
TGFb inhibitor – blocks TGF-b signaling; HepG2 CAGA-GFP TGF-b/SMAD3 reporter, GFP fluorescence, 18 h; TGF-beta stimulated, 500 pg/mL final; Potency, µM (titrated, usually from 46.1 µM), for the others: at the highest dose activity, negative = inhibition, actives largely listed as inhibitors; 410,000 compounds, 1.2% hits; AID 588855; note: potency is the fitted concentration of half-maximal effect; % is set by controls: 0 for no effect and ±100 for the full control effect; nearly all actives have a fitted effect of over 65% in size
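Per well, imaged GFP fluorescence of HEPG2 CAGA-GFP cells gives the signal; cells get compound, then TGF-beta (500 pg/mL final), 18 h at 37 degrees C; %Activity versus -TGF-beta and +DMSO controls.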
TDP1 inh – TDP1 (human) enzyme inhibition; 350,000 compounds, 0.28% hits; Potency, µM (doses to about 130 µM), inactives show top-dose activity change, negative = inhibition, most hits filed as inhibitors; recombinant TDP1, AlphaScreen DNA substrate cleavage; AID 485290; note: potency is the fitted concentration of half-maximal effect; % is set by controls: 0 for no effect and ±100 for the full control effect; nearly all actives have a fitted effect of over 40% in size
Target sequence (Q9NUW8 whole entry, looked up): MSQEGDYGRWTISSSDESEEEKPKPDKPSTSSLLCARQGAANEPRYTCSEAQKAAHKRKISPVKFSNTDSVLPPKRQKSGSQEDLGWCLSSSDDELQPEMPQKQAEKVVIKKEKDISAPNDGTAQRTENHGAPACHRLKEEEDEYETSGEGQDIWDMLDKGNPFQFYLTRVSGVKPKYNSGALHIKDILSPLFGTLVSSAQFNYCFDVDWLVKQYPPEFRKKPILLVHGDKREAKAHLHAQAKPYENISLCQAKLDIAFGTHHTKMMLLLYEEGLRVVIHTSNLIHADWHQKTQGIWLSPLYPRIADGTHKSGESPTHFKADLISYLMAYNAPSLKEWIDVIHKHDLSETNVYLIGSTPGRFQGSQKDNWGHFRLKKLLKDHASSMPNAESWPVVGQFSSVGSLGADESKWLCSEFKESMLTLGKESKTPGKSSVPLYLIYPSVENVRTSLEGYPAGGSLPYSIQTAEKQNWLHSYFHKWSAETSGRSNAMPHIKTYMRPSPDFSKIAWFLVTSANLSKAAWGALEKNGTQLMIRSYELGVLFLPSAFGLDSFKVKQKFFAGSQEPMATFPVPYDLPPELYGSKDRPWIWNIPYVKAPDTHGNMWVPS
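Tdp1 1 nM final; 15 min RT w/ cpd; substrate 15 nM, 5 min; beads 10 ug/ml, 10 min; AlphaScreen read. Neg ctrl: no enzyme.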
HepG2 viability – kills HepG2 cells in TGF-b inhibitor counter-screen; HepG2 CAGA-GFP viability, ATP luminescence, 18 h; 410,000 compounds, 0.76% hits; AID 588856; Potency, µM (titrated, usually from 46.1 µM), without a hit: top-dose activity change, negative = cytotoxicity, usual class: cytotoxic; note: potency is the fitted concentration of half-maximal effect
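HepG2 CAGA-GFP cells (1000/well, DMEM with 1% FBS) received compound, then TGF-beta at 500 pg/mL final, and were incubated 18 hours at 37 degrees C. Viability was read by CellTiter-Glo luminescence. Media-only wells were set as complete cell-killing and DMSO as no toxicity.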
* hit, by the source's call; ? = inconclusive; . = no result shown; [ ] = remark or other dose. Unless noted, calls come from the whole dose curve; as a rule, active = well fitted curve in the direction sought with a large enough effect; inconclusive = small, poorly fitted or top-dose-only effect, or another doubt; inactive = no such curve, though single readings can be large; an effect the other way counts as inactive or inconclusive.

SMILES	TDP1 cell CPT	TDP1 cell noCPT	IL1B secr inh	TGFb inhibitor	TDP1 inh	HepG2 viability
COc1ccc2oc(C(=O)c3ccccc3)c(NC(=O)CN3CCN(C)CC3)c2c1	-6%	-6%	-18	12%	6%	-14%
CN1CCN(C(=O)C2=C[C@@H](c3ccc(C(F)(F)F)cc3)C[C@@H](OCCCCO)O2)CC1	2%	-9%	-4	-9%	3%	-1%
CCc1ccc(NC(=O)c2sc3nc4n(c(=O)c3c2C)CCC4)cc1	-22%	-22%	-3	?	2%	-53%
COc1ccc(CCNC(=O)c2c(O)nc3c(C)cccn3c2=O)cc1OC	23µM*	?	.	0%	-2%	-16%
O=C(CSc1cccc[n+]1[O-])Nc1cc([N+](=O)[O-])ccc1Cl	3%	-3%	25	-28%	5%	2%
CC(=O)c1cccc(NC(=O)c2sc(-n3nc(C)c(CCC(C)C)c3C)nc2C)c1	13µM*	?	.	23%	-7%	7%
Cn1cc(CN(C(=O)Nc2ccccc2)C2CCCCC2)c2ccccc21	6.5µM*	8.2µM*	.	?	0%	16µM*
COc1cc(N2CCC(O)CC2)ccc1Nc1nnc(Cl)c(Nc2ccccc2S(C)(=O)=O)n1	21µM*	16µM*	36	-16%	.	-34%
Cn1c(NCc2ccccc2F)nc2cc(-c3ccccc3)sc2c1=O	18µM*	21µM*	-17	?	.	-16%
Cc1ccc(-c2cc(-c3ccccc3)c(C#N)c(SCC(O)CS(=O)(=O)Cc3ccccc3)n2)cc1 (centres undefined)	?	?	.	-28%	-5%[12.3 µM]	-55%
COc1ccc(OCC(=O)NNc2c3ccccc3nc3ccccc23)cc1	23µM*	21µM*	-51*	?	.	-18%
CCCCNC(=O)CCc1c(C)nc2c(c(C)nn2-c2ccccc2)c1C	18µM*	18µM*	-10	-10%	-5%	-8%
CCCCCC(=O)N(CN1C(=O)CCC1=O)c1ccccc1	2%	-1%	18	-10%	6%	9%
COc1ccc2oc(=O)cc(CN3CCN(c4ccc(F)cc4)CC3)c2c1	?	23µM*	.	?	5%	-17%
Cc1cc(N/N=C/c2ccc(Cl)cc2Cl)nc(NCc2ccccc2)n1	10µM*	7.3µM*	0	-9%	-8%	-6%
Cc1ccc(COC(=O)c2[nH]c3c(c2C)C(=O)CC(c2ccc(Cl)cc2)C3)cc1 (centres undefined)	12µM*	9.2µM*	.	15%	-8%	-2%
Cc1ccc(CNc2cnn(C34CC5CC(CC(C5)C3)C4)c(=O)c2Cl)cc1	?	?	-17	-2%	-6%	-14%
O=C(c1cccs1)N(CC1CCCO1)c1nc(-c2ccccc2)cs1 (centres undefined)	21µM*	?	-29	-13%	1%	-24%
CCOC(=O)c1ccccc1NC(=O)CSc1nc2ncccc2o1	4%	-21%	.	-1%	5%	2µM*
O=C(Nc1nccs1)c1ncc(Cl)c(Cl)c1Cl	21µM*	15µM*	-56*	-19%	.	-60%
CCN(Cc1nc(-c2cccc(C)c2)no1)S(=O)(=O)c1ccc(C)cc1	?	?	.	-29%	-12%	-14%
O=C(/C=C/c1ccc([N+](=O)[O-])cc1)c1cccs1	?	?	-12	-2%	-5%	-5%
O=C(CSc1ccc2ccccc2n1)N1CCC(c2noc3ccc(F)cc23)CC1	16µM*	12µM*	?	-11%	0%	0%
O=C(Nc1ccccc1)C1=C[C@H](c2ccc3c(c2)OCO3)C[C@H](OCCCCO)O1	26µM*	?	-15	-25%	1%	-13%
CCOC(=O)c1[nH]c2c(c1C)C(=O)CC(c1ccc(OCC)c(OC)c1)C2 (centres undefined)	-25%	?	-27	6%	-3%	11%
SMILES	TDP1 cell CPT	TDP1 cell noCPT	IL1B secr inh	TGFb inhibitor	TDP1 inh	HepG2 viability
COc1ccc(/C=C/C(=O)OCC(=O)NCCC2=CCCCC2)cc1	-16%	-12%	4	-15%	3%	-11%
Fc1ccccc1CNc1ncnc2sccc12	4.1µM*	8.2µM*	-8	1%	-6%	-3%
CC(C)C[C@@H](CN)NC(=O)c1nc[nH]c1C(=O)N[C@@H](C)C(=O)CNC[C@H](C)NC(=O)c1nc[nH]c1C(=O)N[C@@H](C)C(=O)O	-15%	-9%	18	8%	.	4%
COc1ccc(S(=O)(=O)n2cnc3ccccc32)cc1OC	0%	-1%	12	3%	.	-5%
COc1ccc(N2CC(C(=O)Nc3ccc(NC(C)=O)cc3)CC2=O)cc1 (centres undefined)	3%	-1%	.	5%	1%[12.3 µM]	0%
O=C(Cc1ccc(Br)cc1)Nc1cccc(S(=O)(=O)N2CCCCC2)c1	?	15µM*	-6	?	.	-18%
Cc1ccc(C(=O)N2CC(=O)Nc3ccc(C)cc3C2c2ccccc2)cc1 (centres undefined)	?	?	30	10%	.	9%
Cc1ccc(-c2nc(CS(=O)CC(=O)N3CCN(c4ccc(F)cc4)CC3)c(C)o2)cc1 (centres undefined)	?	15µM*	-27	?	7%	-36%
O=C1CCCN1C(=O)CSc1ncnc2sccc12	5%	1%	5	-2%	50µM*	24%
CC1(C)CC(=O)c2c(nc(SCC(=O)Nc3nsc(-c4ccccc4)n3)c(C#N)c2-c2ccccc2)C1	5.2µM*	4.6µM*	?	5%	-5%	-7%
COc1nc(C#N)nc(N2CCCC2)n1	?	16µM*	.	-5%	1%	-3%
Cc1ccc(C)c(NC(=O)Cn2c(=O)n(-c3ccccc3C)c(=O)c3c2c2cc(C)ccc2n3C)c1	?	-10%	.	-15%	3%	-3%
CC1(c2cccc(Br)c2)NC(=O)N(CC(=O)Nc2ccc(N3CCCCC3)cc2)C1=O (centres undefined)	?	13µM*	-9	-27%	.	-10%
COCCN(CC1CCCN(C2Cc3ccccc3C2)C1)C(=O)CCC(C)=O (centres undefined)	-16%	13%	-6	2%	.	-31%
